Assays:
Assay in all cases: DAPPL (digital affinity profiling via proximity ligation, sequencing); 10 mM Tris-HCl pH 7.5, 50 mM NaCl, 1 mM DTT, 4% glycerol, room temperature, 30 min; GST-TFs on glutathione beads, 16-mer random dsDNA library, 0.1% formaldehyde crosslink after washing; high values mean tight binding
FEV = biological target: T1, FEV (Homo sapiens, UniProt Q99581 1-238); details: protein: recombinant; tags: N-terminal GST; dsDNA, one strand shown
T1 sequence: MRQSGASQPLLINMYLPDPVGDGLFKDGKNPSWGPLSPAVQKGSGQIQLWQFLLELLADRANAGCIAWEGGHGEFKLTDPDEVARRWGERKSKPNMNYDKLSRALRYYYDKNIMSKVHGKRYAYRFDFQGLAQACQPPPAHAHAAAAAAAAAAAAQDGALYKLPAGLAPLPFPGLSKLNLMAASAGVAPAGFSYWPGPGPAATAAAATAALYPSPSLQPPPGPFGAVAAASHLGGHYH
How it was run: (§1)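 Pools of DNA-barcoded human transcription factors, expressed in yeast as GST fusions on glutathione beads and combined with a tag-only sample, were incubated with 200 nmole of a 16-mer random double-stranded DNA library. Incubation took 30 min at room temperature in Tris/NaCl/DTT/glycerol buffer and was followed by washing, 0.1% formaldehyde crosslinking, proximity ligation (BsaI/T4 ligase, 1 h, 37 °C), PCR amplification and sequencing on an Illumina NextSeq500. Binding signal is the ratio of a hexamer's read frequency for a factor to its frequency for the tag-only sample.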

ETV5 = ETV5 (Homo sapiens, UniProt P41161 1-510); details: protein: recombinant; tags: N-terminal GST; dsDNA, one strand shown
How it was run: as §1

HSF1 = HSF1 (Homo sapiens, UniProt Q00613 1-529); details: protein: recombinant; tags: N-terminal GST; chain copies: 3; dsDNA, one strand shown
How it was run: as §1

SPIC = biological target: T2, SPIC (Homo sapiens, UniProt Q8N5J4 1-248); details: protein: recombinant; tags: N-terminal GST; dsDNA, one strand shown
T2 sequence: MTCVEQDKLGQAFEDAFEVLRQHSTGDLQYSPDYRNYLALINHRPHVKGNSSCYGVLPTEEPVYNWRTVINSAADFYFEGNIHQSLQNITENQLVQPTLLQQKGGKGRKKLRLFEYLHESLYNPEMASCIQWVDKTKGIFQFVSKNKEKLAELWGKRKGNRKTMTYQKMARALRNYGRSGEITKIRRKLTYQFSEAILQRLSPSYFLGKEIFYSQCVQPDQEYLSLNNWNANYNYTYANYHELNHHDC
How it was run: as §1

ELF4 = ELF4 (Homo sapiens, UniProt Q99607 1-663); details: protein: recombinant; tags: N-terminal GST; dsDNA, one strand shown
How it was run: as §1

ELK4 = biological target: T3, ELK4 (Homo sapiens, UniProt P28324-2 1-405); details: protein: recombinant; tags: N-terminal GST; dsDNA, one strand shown
T3 sequence: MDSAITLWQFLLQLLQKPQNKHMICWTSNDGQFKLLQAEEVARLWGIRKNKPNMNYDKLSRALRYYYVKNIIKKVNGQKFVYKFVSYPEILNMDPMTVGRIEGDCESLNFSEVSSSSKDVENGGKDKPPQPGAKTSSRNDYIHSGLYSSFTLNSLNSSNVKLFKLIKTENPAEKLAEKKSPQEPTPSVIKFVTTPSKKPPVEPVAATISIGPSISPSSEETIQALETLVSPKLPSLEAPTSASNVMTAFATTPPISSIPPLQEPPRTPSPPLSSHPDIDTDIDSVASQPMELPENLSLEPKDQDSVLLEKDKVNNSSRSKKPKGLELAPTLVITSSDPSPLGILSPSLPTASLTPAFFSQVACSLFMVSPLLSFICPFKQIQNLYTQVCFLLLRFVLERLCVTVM
How it was run: as §1

ETV2 = biological target: T4, ETV2 (Homo sapiens, UniProt O00321 1-342); details: protein: recombinant; tags: N-terminal GST; dsDNA, one strand shown
T4 sequence: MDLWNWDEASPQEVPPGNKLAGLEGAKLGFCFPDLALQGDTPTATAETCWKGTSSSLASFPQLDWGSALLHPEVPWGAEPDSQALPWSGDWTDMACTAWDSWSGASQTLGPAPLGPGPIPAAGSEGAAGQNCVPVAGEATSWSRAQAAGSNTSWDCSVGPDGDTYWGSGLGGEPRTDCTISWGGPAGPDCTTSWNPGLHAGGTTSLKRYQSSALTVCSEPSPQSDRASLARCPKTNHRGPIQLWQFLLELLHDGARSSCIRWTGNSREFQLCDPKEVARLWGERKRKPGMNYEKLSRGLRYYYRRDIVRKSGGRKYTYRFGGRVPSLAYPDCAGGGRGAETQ
How it was run: as §1

ELF3 = biological target: T5, ELF3 (Homo sapiens, UniProt P78545 1-371); details: protein: recombinant; tags: N-terminal GST; dsDNA, one strand shown
T5 sequence: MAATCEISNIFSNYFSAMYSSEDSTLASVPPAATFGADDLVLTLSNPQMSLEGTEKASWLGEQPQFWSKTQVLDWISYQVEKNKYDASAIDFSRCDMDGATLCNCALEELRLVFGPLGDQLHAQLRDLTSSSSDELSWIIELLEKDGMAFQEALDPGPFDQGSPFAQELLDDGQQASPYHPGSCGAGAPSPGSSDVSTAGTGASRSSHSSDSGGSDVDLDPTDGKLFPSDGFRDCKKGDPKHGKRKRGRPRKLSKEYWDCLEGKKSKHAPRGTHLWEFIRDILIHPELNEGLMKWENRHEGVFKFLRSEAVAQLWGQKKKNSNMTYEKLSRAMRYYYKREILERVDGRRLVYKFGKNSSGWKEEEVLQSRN
How it was run: as §1

CRX = CRX (Homo sapiens, UniProt O43186 1-299); details: protein: recombinant; tags: N-terminal GST; dsDNA, one strand shown
How it was run: as §1

ETV1 = ETV1 (Homo sapiens, UniProt P50549 1-477); details: protein: recombinant; tags: N-terminal GST; dsDNA, one strand shown
How it was run: as §1

Chain of CRX (O43186 whole entry): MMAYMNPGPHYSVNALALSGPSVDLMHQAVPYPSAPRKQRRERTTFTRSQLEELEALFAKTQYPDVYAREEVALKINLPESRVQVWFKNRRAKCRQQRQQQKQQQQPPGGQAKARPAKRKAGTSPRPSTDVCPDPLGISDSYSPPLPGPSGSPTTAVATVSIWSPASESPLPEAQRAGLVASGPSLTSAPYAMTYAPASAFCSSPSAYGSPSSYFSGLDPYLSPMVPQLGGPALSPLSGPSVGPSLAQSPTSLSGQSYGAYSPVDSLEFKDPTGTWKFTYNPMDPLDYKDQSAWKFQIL
Chain of ETV1 (P50549 whole entry): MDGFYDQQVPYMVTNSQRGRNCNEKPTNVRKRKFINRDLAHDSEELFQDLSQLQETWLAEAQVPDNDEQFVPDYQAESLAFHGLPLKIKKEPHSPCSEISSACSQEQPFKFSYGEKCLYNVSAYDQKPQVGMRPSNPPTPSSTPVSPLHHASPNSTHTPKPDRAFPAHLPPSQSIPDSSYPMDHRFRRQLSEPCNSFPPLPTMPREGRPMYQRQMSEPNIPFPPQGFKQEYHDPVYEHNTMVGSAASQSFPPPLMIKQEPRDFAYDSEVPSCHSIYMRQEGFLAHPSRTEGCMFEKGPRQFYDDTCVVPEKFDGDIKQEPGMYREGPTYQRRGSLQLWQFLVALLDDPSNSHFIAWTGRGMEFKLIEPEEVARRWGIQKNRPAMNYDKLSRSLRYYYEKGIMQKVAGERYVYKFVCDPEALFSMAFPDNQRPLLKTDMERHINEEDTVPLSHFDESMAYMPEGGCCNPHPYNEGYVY
Chain of HSF1 (Q00613 whole entry): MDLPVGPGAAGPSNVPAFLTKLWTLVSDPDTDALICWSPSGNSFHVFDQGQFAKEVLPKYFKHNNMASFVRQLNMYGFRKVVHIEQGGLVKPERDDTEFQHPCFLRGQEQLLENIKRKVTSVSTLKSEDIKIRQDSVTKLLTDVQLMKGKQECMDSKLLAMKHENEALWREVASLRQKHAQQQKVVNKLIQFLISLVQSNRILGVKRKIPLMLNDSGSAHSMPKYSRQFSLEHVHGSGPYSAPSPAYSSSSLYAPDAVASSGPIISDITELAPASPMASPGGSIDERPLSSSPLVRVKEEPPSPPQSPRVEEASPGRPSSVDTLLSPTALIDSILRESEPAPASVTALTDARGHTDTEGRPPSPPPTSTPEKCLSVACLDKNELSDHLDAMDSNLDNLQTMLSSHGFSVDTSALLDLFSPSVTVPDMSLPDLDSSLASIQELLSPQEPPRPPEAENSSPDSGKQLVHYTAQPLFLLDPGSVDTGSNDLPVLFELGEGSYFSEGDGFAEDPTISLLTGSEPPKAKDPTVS
Chain of ELF4 (Q99607 whole entry): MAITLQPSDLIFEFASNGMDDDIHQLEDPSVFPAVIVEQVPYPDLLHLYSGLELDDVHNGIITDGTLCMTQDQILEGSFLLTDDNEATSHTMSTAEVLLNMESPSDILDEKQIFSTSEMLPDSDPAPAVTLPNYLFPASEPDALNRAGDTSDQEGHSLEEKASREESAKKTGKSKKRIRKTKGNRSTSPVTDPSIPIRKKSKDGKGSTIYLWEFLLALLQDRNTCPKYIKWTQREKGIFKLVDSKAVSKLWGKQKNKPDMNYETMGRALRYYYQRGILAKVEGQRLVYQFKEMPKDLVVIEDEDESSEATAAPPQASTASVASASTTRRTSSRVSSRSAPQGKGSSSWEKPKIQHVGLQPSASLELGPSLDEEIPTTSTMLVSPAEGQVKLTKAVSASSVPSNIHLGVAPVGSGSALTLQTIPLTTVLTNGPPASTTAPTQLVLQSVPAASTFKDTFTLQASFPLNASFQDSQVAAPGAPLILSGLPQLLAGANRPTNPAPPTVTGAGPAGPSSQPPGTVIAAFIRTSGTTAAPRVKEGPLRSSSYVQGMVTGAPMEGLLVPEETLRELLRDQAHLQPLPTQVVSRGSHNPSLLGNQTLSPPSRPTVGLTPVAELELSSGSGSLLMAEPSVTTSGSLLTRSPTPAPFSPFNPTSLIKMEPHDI
Chain of ETV5 (P41161 whole entry): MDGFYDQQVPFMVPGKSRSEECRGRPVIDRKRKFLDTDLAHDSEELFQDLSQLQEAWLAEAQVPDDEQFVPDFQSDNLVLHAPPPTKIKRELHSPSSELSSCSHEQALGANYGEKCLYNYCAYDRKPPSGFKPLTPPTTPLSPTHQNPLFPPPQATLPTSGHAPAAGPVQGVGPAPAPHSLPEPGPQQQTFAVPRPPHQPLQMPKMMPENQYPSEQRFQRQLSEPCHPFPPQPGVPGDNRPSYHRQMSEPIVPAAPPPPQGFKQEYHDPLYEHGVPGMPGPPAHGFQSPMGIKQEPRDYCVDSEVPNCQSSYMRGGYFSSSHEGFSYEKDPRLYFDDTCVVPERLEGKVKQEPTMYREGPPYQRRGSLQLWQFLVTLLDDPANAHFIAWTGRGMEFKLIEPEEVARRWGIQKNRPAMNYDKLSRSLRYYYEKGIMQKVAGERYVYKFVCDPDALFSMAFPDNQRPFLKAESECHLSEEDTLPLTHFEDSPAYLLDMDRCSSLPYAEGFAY

TGTTTA was tested, and the binding signal (FEV) was 1.12 fold enrichment (6-mer frequency, TF over GST control), the binding signal (ETV5) was 1.19 fold enrichment (6-mer frequency, TF over GST control) and the binding signal (HSF1) was 1.12 fold enrichment (6-mer frequency, TF over GST control). For the same sequence, the binding signal (SPIC) was 1.05 fold enrichment (6-mer frequency, TF over GST control), the binding signal (ELF4) was 1.11 fold enrichment (6-mer frequency, TF over GST control) and the binding signal (ELK4) was 1.25 fold enrichment (6-mer frequency, TF over GST control). The binding signal (ETV2) was 1.04 fold enrichment (6-mer frequency, TF over GST control), the binding signal (ELF3) was 1.22 fold enrichment (6-mer frequency, TF over GST control) and the binding signal (CRX) was 1.25 fold enrichment (6-mer frequency, TF over GST control). The binding signal (ETV1) was 1.09 fold enrichment (6-mer frequency, TF over GST control).

Source: publication PMC7862700, “An all-to-all approach to the identification of sequence-specific readers for epigenetic DNA modifications on cytosine”
